# Measured values taken from PubChem BioAssay AID372 (MTDP, 2006).
# Screen size: about 100,000 compounds; about 770 (0.77%) were called active. The sample holds actives, similar compounds and a random draw of the others, so the mix is not that of the screen. A number with no mark means an inactive call. No stated cut-off is given here; in the data, active means inhibition above about 50%; inactive means the rest.
# Target: Gag-Pol polyprotein (Human immunodeficiency virus type 1 group M subtype B (isolate HXB2)) (UniProt P04585)
# Assay: RNase H inhibition, HIV 1 Gag Pol polyprotein, FRET biochemical assay, screening (AID 372)
# Details: HIV-1 RT RNase H, FRET RNA/DNA substrate fluorescence; at 10 µM; active compounds read high
row,Structure (SMILES),inhibition
1,CC(=O)NC(c1ccccc1)C1C(=O)N(c2ccccc2)N=C1C (stereo not drawn),4%
2,COc1ccc(/C=C2\SC(N)=NC2=O)cc1OC(=O)c1cccc2ccccc12,53% (active)
3,CCOP(=O)(CN1CCN(CP(=O)(OCC)OCC)CC1)OCC,2%
4,COc1ccc(C(=O)Nc2ccc(S(=O)(=O)Nc3ncccn3)cc2)cc1OC,0%
5,COc1ccccc1S(=O)(=O)CC(SC#N)c1ccccc1 (stereo not drawn),4%
6,N#C/C(=C/c1cccc(Cl)c1)C(=O)Nc1cccc(Br)c1,12%
7,O=C(Nc1ccc2oc(-c3ccccc3)nc2c1)c1ccc([N+](=O)[O-])o1,6%
8,Cc1cc(C=C2C(=O)NC(=S)NC2=O)c(C)n1-c1ccc(Cl)c(Cl)c1,55% (active)
9,CCCOC(=O)c1c(NC(=O)Cc2ccc(OC)cc2)sc2c1CCCC2,40%
10,O=C(O)c1ccccc1C(=O)Nc1ncc(S(=O)(=O)c2ccc([N+](=O)[O-])cc2)s1,10%
11,CCOC(=O)c1c(N)sc(C(=O)Nc2ccc(OC)cc2)c1C,9%
12,O=C(/C=C/c1cccc([N+](=O)[O-])c1)Nc1ccc2nn(-c3ccccc3)nc2c1,43%
13,OC(COc1ccccc1Cl)Cn1cnc2ccccc21 (stereo not drawn),5%
14,CN1C(=O)S/C(=C/c2ccc(Sc3ccccc3)o2)C1=O,52% (active)
15,Cc1ccc(/C(O)=C2\C(=O)C(=O)N(CCCC(=O)O)C2c2ccc(F)cc2)cc1 (stereo not drawn),4%
16,CC(C)COc1ccc(C(=O)Nc2ccc(-c3nc4ccccc4o3)cc2)cc1,64% (active)
17,Brc1ccc(-c2nc(-c3ccccc3)c(-c3ccc(Br)cc3)[nH]2)cc1,17%
18,Cc1ccc(-n2c(C)cc(/C=C(/C#N)C(=O)Nc3ccc(Cl)cc3)c2C)cc1C,8%
19,O=C(COc1ccc(Br)cc1Cl)Nc1ccccc1F,51% (active)
20,COc1ccc(-c2c(C#N)c(N)nc(SCC(=O)OCc3ccccc3)c2C#N)cc1,15%
21,NC1=NC(=O)/C(=C/c2cccc(OS(=O)(=O)c3cccc([N+](=O)[O-])c3)c2)S1,3%
22,COc1cc(/C=N/n2c(-c3ccc(C)cc3)n[nH]c2=S)ccc1O,8%
23,Cc1cc(C)c(N2C(=O)c3ccc(-c4nc5ccccc5c(=O)o4)cc3C2=O)c(C)c1,54% (active)
24,O=S(=O)(Nc1cccc(C(F)(F)F)c1)c1ccc(F)cc1,0%
25,COc1cc2ccccc2cc1C(=O)Nc1ccc2c(c1)C(=O)c1ccccc1C2=O,38%

row,Structure (SMILES),inhibition
1,N/C(=N/OC(=O)c1cccc([N+](=O)[O-])c1)c1nonc1N,14%
2,Cc1ccc(/C(O)=C/c2nc3ccccc3oc2=O)o1,54% (active)
3,Cc1ccc(N=Cc2c(O)n(C3CCCCC3)c(=O)n(C3CCCCC3)c2=O)cc1C,6%
4,O=C(/C=C\c1ccc(-c2cc(Cl)ccc2Cl)o1)c1ccccc1,40%
5,CCOC(=O)c1sc(N/N=C/c2ccccc2)nc1C,47%
6,Cc1ccc(C)c(OCCOc2c(Cl)cc(Cl)cc2/C=C2\SC(=S)NC2=O)c1,33%
7,O=C1N=C(N2CCN(c3ccccc3)CC2)S/C1=C\c1ccc(OCc2ccccc2)cc1,1%
8,COc1ccc(NC(=O)n2nc(C(F)(F)F)nc2N)cc1,0%
9,O=C(Nc1ccc2ccccc2c1)c1ccccc1Cl,3%
10,O=[N+]([O-])c1ccc(C=Nn2c(-c3ccc(Cl)cc3Cl)n[nH]c2=S)cc1,51% (active)
11,CC(C)(C)N(Cc1ccccc1)C(=O)CCCN1C(=O)/C(=C/c2cccs2)SC1=S,37%
12,Cc1cc(NS(=O)(=O)c2ccc(NC(=S)NC(=O)c3ccc(Br)cc3)cc2)no1,1%
13,O=C(/C=C/c1ccc(-c2ccc(Cl)cc2Cl)o1)c1ccccc1,13%
14,COc1ccc(/C=C2/Sc3ccccc3C2=O)cc1,5%
15,Cc1c(NC(=S)NC(=O)/C=C/c2ccccc2)cccc1-c1nc2ncccc2o1,52% (active)
16,CC(C)(C)NC(=O)C(=O)N/N=C/c1cccc2ccccc12,10%
17,O=C1NC(=Nc2ccc(F)cc2)S/C1=C/c1ccc(-c2ccc([N+](=O)[O-])cc2)o1,51% (active)
18,CCOc1ccc(NC(=O)CN(c2ccc(C)c(Cl)c2)S(C)(=O)=O)cc1,3%
19,COc1ccccc1N1CCN(C(=O)c2ccc(CN(c3cc(Cl)ccc3C)S(=O)(=O)c3ccccc3)cc2)CC1,1%
20,O=C1N=c2ccc(Br)cc2=C1c1sc(=O)n(-c2ccc(O)cc2)c1O,41%
21,O=C(N/N=C/c1ccc(/C=N/NC(=O)c2cccc([N+](=O)[O-])c2)cc1)c1cccc([N+](=O)[O-])c1,12%
22,O=C(N/N=C/c1ccc2ccccc2c1)c1ccccc1O,14%
23,O=C(NC(=S)Nc1ccc(Cl)c(-c2nc3cc(Cl)ccc3o2)c1)c1ccc(F)cc1,53% (active)
24,Cc1ccc2cccc(OS(=O)(=O)c3cc(Cl)c(Cl)cc3Cl)c2n1,43%
25,COc1cc(C=O)ccc1OCCCOc1cc(C)c(Cl)cc1C,21%

row,Structure (SMILES),inhibition
1,NC(=S)N=Nc1c(O)[nH]c2ccc(F)cc12,9%
2,O=C(COc1ccc(Br)cc1Cl)Nc1ccccc1Cl,31%
3,O=C(Nc1ccc(-c2cc3ccccc3oc2=O)cc1)c1ccc(Cl)c(Cl)c1,0%
4,O=C(N/N=C/c1cc([N+](=O)[O-])ccc1Cl)c1ccc(O)c(O)c1,63% (active)
5,CCOC(=O)C1=C(C)NC2=C(C(=O)CC(c3ccccc3)C2)C1c1cccc([N+](=O)[O-])c1 (stereo not drawn),15%
6,Cc1ccc(NCCCC(=O)N/N=C/c2cccs2)cc1,12%
7,COc1ccc(/C=C/C(=O)N2c3ccc(C)cc3-c3c(ssc3=S)C2(C)C)cc1,20%
8,COC(=O)c1cccc(NC(=O)COc2ccc(Br)c(C)c2)c1,3%
9,Clc1ccc(-c2nnc3ccc(N4CCOCC4)nn23)cc1,9%
10,CC1=NN(c2ccc(S(N)(=O)=O)cc2)C(=O)/C1=C\c1ccc(-c2cc([N+](=O)[O-])ccc2Cl)o1,46%
11,CCOC(=O)C1=C(C)N=c2s/c(=C\c3ccc(-c4cc(Cl)ccc4Cl)o3)c(=O)n2C1c1ccc(OC)cc1 (stereo not drawn),50% (active)
12,O=C(NC(=S)Nc1cc(-c2nc3ccccc3o2)ccc1Cl)c1ccccc1Br,9%
13,COc1ccccc1/C=N\N(C)c1nc(-c2ccccc2)cc(-c2ccccc2)n1,17%
14,CCN(CC)CCOc1c(Cl)cc(C)cc1Cl,2%
15,Cc1cc(C)nc(SCC(=O)c2ccc(F)cc2)n1,13%
16,O=C1S/C(=C/c2ccc(O)c(O)c2)C(=O)N1c1ccccc1,60% (active)
17,C=CCc1cccc2cc(C(=O)Nc3ccccc3)c(=O)oc12,12%
18,Cc1cccc(C(=O)Nc2cccc(C(=O)Nc3ccccc3Cl)c2)c1,13%
19,Cc1ccc2oc(-c3cccc(NC(=O)/C=C/c4ccco4)c3)nc2c1,6%
20,CC12C=CC(O1)C1C(=O)N(c3ccc([N+](=O)[O-])cc3)C(=O)C12 (stereo not drawn),11%
21,CC(=O)C1C(=O)C=C(c2cccs2)CC1c1ccccc1 (stereo not drawn),0%
22,CC1=C(C(=O)Nc2ccc(Br)cc2)C(c2ccc(Br)cc2)NC(=S)N1 (stereo not drawn),11%
23,COc1ccc(OCCOCCOc2c(OC)cccc2OC)cc1,11%
24,Cc1ccc(-c2n[nH]c(=S)n2N=Cc2ccc(O)c(O)c2)cc1,60% (active)
25,C(=N/Nc1nc2ccccc2o1)/c1ccc(N2CCOCC2)cc1,20%

row,Structure (SMILES),inhibition
1,O=C1NN(c2ccc(Cl)c(Cl)c2)C(=O)/C1=C/c1ccc(O)c(O)c1,49%
2,Cc1cc([N+](=O)[O-])ccc1-c1ccc(/C=C2/C(=O)NC(=O)N(Cc3ccco3)C2=O)o1,25%
3,CCc1c(C)sc(NC(=O)c2cccc(Br)c2)c1C(=O)OC,16%
4,CN1C(=O)S/C(=C/c2cccn2-c2ccc(Cl)cc2)C1=O,44%
5,O=C(Nc1cc(Cl)cc(Cl)c1)c1ccc(-c2ccccc2[N+](=O)[O-])o1,59% (active)
6,O=C(Nc1ccc(Cl)cc1)Nc1cc(Cl)cc(Cl)c1,6%
7,COc1ccc(C(=O)Nc2ccc(NC(=O)c3cc4ccccc4o3)c(OC)c2)cc1Br,6%
8,Cc1ccc(C(=O)c2cccc(C(=O)c3ccc(C)c(C)c3)c2)cc1C,8%
9,Cc1cc(/C=C2\C(=O)NC(=S)N(c3cccc(Cl)c3)C2=O)c(C)n1-c1ccc(Cl)cc1,40%
10,COc1cccc2cc(C(=O)O)c(=O)oc12,6%
11,Cc1ccc2nc(-c3ccc(NC(=O)/C=C/c4cccc([N+](=O)[O-])c4)cc3)oc2c1,54% (active)
12,CCOC(=O)C1=C(C)N=c2s/c(=C\c3ccc(-c4ccc(Cl)c(Cl)c4)o3)c(=O)n2C1c1ccc(OC)cc1OC (stereo not drawn),10%
13,NN1CCN(Cc2cccc3ccccc23)CC1,7%
14,Cc1coc2cc3oc(=O)cc(C)c3cc12,7%
15,CCN(CC)C(=O)CSc1nc(-c2ccccc2)c(-c2ccccc2)o1,15%
16,COc1ccc(-c2cc(C(=O)NCc3ccco3)c3ccccc3n2)cc1,14%
17,COc1cc(NC(=O)c2ccc(C(C)(C)C)cc2)ccc1NC(=O)c1cc2ccccc2o1,7%
18,CC1=C(C(=O)OCCc2ccccc2)C(c2ccc(C)s2)NC(=O)N1 (stereo not drawn),19%
19,C(=NN1CCN(c2ccccn2)CC1)c1cccc(OCc2ccccc2)c1,0%
20,O=C(Nc1ccc(F)cc1)Nc1nnc(CSCc2ccc(Cl)cc2)s1,26%
21,Cc1ccc(-n2nc3cc(C)c(NC(=O)c4ccccc4[N+](=O)[O-])cc3n2)cc1,15%
22,Cc1cccc(N2CCN(CN3C(=O)/C(=C/c4ccc(C)o4)SC3=S)CC2)c1,2%
23,Cc1ccc2nc(-c3ccc(C)c(NC(=S)NC(=O)c4cccc(Br)c4)c3)oc2c1,22%
